Source: PubChem
CHX counter – Cycloheximide Counterscreen for Small Molecule Inhibitors of Shiga Toxin; actives 12% (n = 300,000); cell reporter, cycloheximide protein synthesis inhibition counterscreen; max response, %; in the data active = max response mostly above about 13%, no sharp cut-off; inactive = mostly below about 14%; note: read at 38.3 µM for the half of the compounds with a filed dose; 0% is about no effect
TbPYK inhibitor – qHTS of Trypanosoma Brucei Inhibitors | pyruvate kinase (Trypanosoma brucei), Q57TT1 | TbPYK enzyme, Kinase-Glo Plus ATP luminescence, 45 min | Potency, µM (doses to about 76.8 µM), without a hit: top-dose activity, negative = inhibition, hits mostly inhibitors | actives 0.12% (n = 410,000); note: potency is the fitted concentration of half-maximal effect; % is set by controls: 0 for no effect and ±100 for the full control effect; nearly all actives have a fitted effect of over 50% in size
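In this concentration-response screen, enzyme-free wells defined baseline while DMSO plates tracked drift. Each reaction combined TbPYK, substrate, compound and 130 uM ADP for 45 min at room temperature. Kinase-Glo Plus luminescence gave the signal.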
Shiga inhibitor – A qHTS for Small Molecule Inhibitors of Shiga Toxin; Vero cells, Shiga toxin protein synthesis inhibition reporter; actives 9.2% (n = 290,000); AID 2315, 2010; inhibition, % at 38.7 µM; in the data active = inhibition mostly above about 28%, no sharp cut-off; inactive = mostly below about 43%; note: 0% is about no effect
RE007 growth inh – qHTS Assay for Inhibitors of the HIV-1 protein Vpr; S. pombe RE007 Vpr strain, BacTiter-Glo ATP luminescence, 24 h; Potency, µM (titrated, usually from 92.2 µM), without a hit: at the top dose activity change, negative = less growth, actives largely listed as inhibitors; actives 0.21% (n = 360,000); AID 651644, 2012; active = well fitted falling curve with a large enough effect; inconclusive = small, poorly fitted or top-dose-only effect; inactive = no such curve, though single readings can be large or run the other way; note: potency is the fitted concentration of half-maximal effect; % is set by controls: 0 for no effect and ±100 for the full control effect; nearly all actives have a fitted effect of over 50% in size
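Fission yeast strain RE007, carrying one chromosomally integrated HIV-1 vpr copy, was seeded at OD 0.01 in PMG+AL medium with 23 nL pinned compound. After 24 h at 30 °C and 99% humidity, viability was read by BacTiter-Glo luminescence.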
FBPA Giardia inh – qHTS Assay for Inhibitors of Fructose-1,6-bisphosphate Aldolase from Giardia Lamblia. A8B2U2. purified Giardia FBPA. Potency, µM (top dose mostly 59.6 µM), inactives show top-dose activity, negative = inhibition, usual class: inhibitors. actives 0.71% (n = 290,000); note: potency is the fitted concentration of half-maximal effect; % is set by controls: 0 for no effect and ±100 for the full control effect; nearly all actives have a fitted effect of over 55% in size
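Giardia FBPA (40 nM reagent) was preincubated 10 min at RT with compound (up to 57.5 uM final), then substrate plus GAPDH/TPI/NAD/arsenate coupling system with diaphorase/resazurin was added; resorufin fluorescence (525/598 nm) was read after 20 min.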
LmPK inh – qHTS Assay for Inhibitors of Leishmania Mexicana Pyruvate Kinase (LmPK); AID 1721, 2009; actives 0.37% (n = 290,000); Potency, µM (doses to about 57.5 µM), for the others: at the top dose activity change, negative = inhibition, hits mostly inhibitors; purified LmPK, Kinase-Glo ATP luminescence, 1 h; Q27686; note: potency is the fitted concentration of half-maximal effect; % is set by controls: 0 for no effect and ±100 for the full control effect
Target sequence (Q27686 whole entry, looked up): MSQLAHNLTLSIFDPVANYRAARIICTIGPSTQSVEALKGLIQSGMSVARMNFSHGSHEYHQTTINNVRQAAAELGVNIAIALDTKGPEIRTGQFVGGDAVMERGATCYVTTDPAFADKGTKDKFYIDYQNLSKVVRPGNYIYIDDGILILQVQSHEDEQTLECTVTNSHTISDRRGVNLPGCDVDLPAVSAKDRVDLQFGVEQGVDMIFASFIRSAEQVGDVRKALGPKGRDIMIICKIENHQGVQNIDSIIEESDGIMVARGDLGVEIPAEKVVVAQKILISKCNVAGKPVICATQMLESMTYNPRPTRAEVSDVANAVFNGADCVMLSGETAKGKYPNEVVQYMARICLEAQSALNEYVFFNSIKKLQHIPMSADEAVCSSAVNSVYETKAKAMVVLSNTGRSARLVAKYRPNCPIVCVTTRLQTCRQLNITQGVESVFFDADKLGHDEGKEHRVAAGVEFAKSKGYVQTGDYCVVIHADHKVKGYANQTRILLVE
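ATP generated from ADP (0.1 mM) and PEP (0.5 mM) by 0.1 nM LmPK over 1 h at room temperature (pH 7.2 imidazole buffer) was detected by coupled luciferase luminescence. Values were normalized to uninhibited and no-enzyme wells.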
* hit, by the source's call. The sample as a whole holds a higher share of hits than the screen did. Unless noted, calls come from the whole dose curve; as a rule, active = well fitted curve in the direction sought with a large enough effect; inconclusive = small, poorly fitted or top-dose-only effect, or another doubt; inactive = no such curve, though single readings can be large; an effect the other way counts as inactive or inconclusive.

Screening O=C(CNC(=O)N1CC(=O)Nc2ccccc21)Nc1ccc(F)c(Cl)c1 returned CHX counter -3, TbPYK inhibitor 0%, Shiga inhibitor -6, RE007 growth inh -8%, FBPA Giardia inh 9% and LmPK inh 2%.
`CCN(CC(=O)Nc1ccc(OC)cc1)CC(=O)Nc1ccc2c(c1)OCO2` gave TbPYK inhibitor -4% and RE007 growth inh -12%.
For Cc1c2c(nc3ccccc13)CCC(C(C)(C)C)C2 (centres undefined) the results were CHX counter 26*, TbPYK inhibitor 1%, Shiga inhibitor 62*, RE007 growth inh -29%, FBPA Giardia inh -2% and LmPK inh -1%.
Screening CC(=O)Nc1cccc(NC(=O)CSc2nnc3ccc(-c4ccncc4)nn23)c1 returned TbPYK inhibitor 0% and RE007 growth inh 0%.
CCOc1ccc(-c2c(=O)n(OCc3nc4ccccc4[nH]3)c3ccccc3[n+]2[O-])cc1 was read as CHX counter 19, TbPYK inhibitor 0%, Shiga inhibitor 32*, RE007 growth inh -4%, FBPA Giardia inh -13% and LmPK inh -22%.
`N#Cc1c(-n2ncnc2-c2cccc(Cl)c2)sc2c1CCCCC2` gave TbPYK inhibitor 0%.
Screening Cc1cccc(NC(=S)NC(=O)/C=C/c2ccco2)n1 returned CHX counter 48*, TbPYK inhibitor -8%, Shiga inhibitor 121*, RE007 growth inh -30%, FBPA Giardia inh -23% and LmPK inh -3%.
Screening c1ccc(-n2ncc3c(NCc4ccccn4)ncnc32)cc1 returned CHX counter 30*, TbPYK inhibitor -11%, Shiga inhibitor 74*, RE007 growth inh 13%, FBPA Giardia inh -5% and LmPK inh 2%.
Screening CSc1ccc(/C=N/Nc2nc(C)cc(C)n2)cc1 returned CHX counter 42*, TbPYK inhibitor -2%, Shiga inhibitor 33*, RE007 growth inh -2%, FBPA Giardia inh -11% and LmPK inh -7%.
Screening Fc1ccc(NC(=S)N2CCc3ccccc32)cc1 returned CHX counter 15*, TbPYK inhibitor -3%, Shiga inhibitor 41*, RE007 growth inh 0%, FBPA Giardia inh -27% and LmPK inh 2%.
Screening CN(C)S(=O)(=O)c1cccc(-c2nnc(-c3ccccc3)o2)c1 returned CHX counter 44*, TbPYK inhibitor 2%, Shiga inhibitor 73*, RE007 growth inh 2%, FBPA Giardia inh 7% and LmPK inh -4%.
CCOc1ccc(N(CC(=O)N2CCCCCC2)S(=O)(=O)c2ccc(F)cc2)cc1 was read as CHX counter -5, TbPYK inhibitor 1%, Shiga inhibitor -17, RE007 growth inh 6% and LmPK inh -8%.
Screening O=c1c(-c2ccc(F)cc2)coc2c3c(ccc12)OCCO3 returned CHX counter 44*, TbPYK inhibitor -5%, Shiga inhibitor 87*, RE007 growth inh 0%, FBPA Giardia inh -1% and LmPK inh -7%.
For COc1ccccc1C(=O)NC1CCSc2ccccc21 (centres undefined) the results were CHX counter -1, TbPYK inhibitor -14%, Shiga inhibitor -19, RE007 growth inh -10% and LmPK inh -1%.
Screening O=C(N/N=C/c1ccc(F)cc1)c1cccc(NC(=O)c2ccc(F)cc2)c1 returned CHX counter 34*, TbPYK inhibitor -3%, Shiga inhibitor 100*, RE007 growth inh -5%, FBPA Giardia inh 8% and LmPK inh -1%.
Screening COc1ccc(NCc2nc3ccccc3n2CCOc2ccccc2)cc1 returned CHX counter 47*, TbPYK inhibitor -5%, Shiga inhibitor 84*, RE007 growth inh -8%, FBPA Giardia inh -26% and LmPK inh -1%.
For CCN(CC)c1ncnc2c1cnn2-c1cc(Cl)ccc1C the results were TbPYK inhibitor 5%.
For CCOc1ccc(NC(=O)c2cccc(OC(=S)N3CCC(C)CC3)c2)cc1 the results were CHX counter 17*, TbPYK inhibitor 3%, Shiga inhibitor 35, RE007 growth inh 1%, FBPA Giardia inh 2% and LmPK inh 0%.
`Nc1c(Cl)cc2c(c1Oc1ccccc1)C(=O)c1ccccc1C2=O` gave CHX counter 29*, TbPYK inhibitor -4%, Shiga inhibitor 27, RE007 growth inh -18%, FBPA Giardia inh 1% and LmPK inh -14%.
For CCOCCCNC(=O)Cn1ncc2c([nH]c3ccccc32)c1=O the results were TbPYK inhibitor -2%.
COc1ccc(NC(=O)/C(C#N)=C/c2ccc(-c3ccccc3C(=O)O)o2)cc1 was read as CHX counter 2, TbPYK inhibitor -6%, Shiga inhibitor -9, RE007 growth inh 12%, FBPA Giardia inh 6% and LmPK inh 0%.
`O=C(NCCSCc1ccccc1Cl)C1CCN(S(=O)(=O)Cc2ccccc2)CC1` gave TbPYK inhibitor -10%.
`COC(=O)CCN(Cc1ccco1)S(=O)(=O)c1ccc(F)cc1Br` gave CHX counter 8, Shiga inhibitor 22 and FBPA Giardia inh -7%.
Screening Cc1cc(C(=O)Cn2nc(C(=O)O)c3ccccc3c2=O)c(C)n1-c1ccc(F)cc1 returned CHX counter 49*, TbPYK inhibitor 5%, Shiga inhibitor 155*, RE007 growth inh 12%, FBPA Giardia inh 5% and LmPK inh 1%.
For COc1ccc(C2NC(=O)N(C)C3=C2C(=O)N(c2cccc(C(=O)O)c2)C3)cc1 (centres undefined) the results were TbPYK inhibitor -11%.
`CC(Cc1cccs1)NC(=S)Nc1ccccc1` (centres undefined) gave CHX counter 18*, TbPYK inhibitor 1%, Shiga inhibitor 40*, RE007 growth inh 3%, FBPA Giardia inh -5% and LmPK inh 3%.
Screening Cc1c(CC(=O)O)c(=O)oc2cc(OCc3ccc(Br)cc3)ccc12 returned CHX counter 16*, TbPYK inhibitor -2%, Shiga inhibitor 27, RE007 growth inh 16%, FBPA Giardia inh 9% and LmPK inh 0%.
Screening Cc1ccccc1CNC(=O)c1ccc2nc(SCc3ccc(F)cc3)n(C)c2c1 returned TbPYK inhibitor 1%.
`CCN(CCCNC(=O)CN1N=C(c2ccc(OC)cc2)CCC1=O)c1cccc(C)c1` gave TbPYK inhibitor 0%.
